HT1080 IDH1KD tx = HT-1080 IDH1 knockdown cell toxicity (counter line). HT-1080 IDH1 knockdown viability, ATP luminescence, 48 h. Potency, µM (highest dose often 46.1 µM), for the others: at the top dose activity, negative = toxicity, actives largely listed as cytotoxic. 360,000 compounds, 2% hits. AID 686971;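 also: 0% = DMSO wells and -100% = cell-free medium wells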
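IDH1KD HT-1080 cells, 750/well, RPMI + 5% FBS; compound pinned after 2 h settling; 48 h, 37 °C; CellTiter-Glo luminescence; % activity normalised to DMSO and no-cell wells; curves fitted, classed by r2 and efficacy.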
DT40 TDP1 CPT = growth inhibition of DT40 Tdp1-/-;hTDP1 cells with camptothecin (screen for TDP1 inhibitors) | chicken DT40 Tdp1-/-;hTDP1 cells + 20 nM CPT, ATP luminescence, 48 h | Potency, µM (titrated, usually from 46.2 µM), inactives show top-dose activity change, negative = growth inhibition, hits mostly inhibitors | 420,000 compounds, 12% hits | AID 686979; also: % is scaled to controls: 0 for no effect and ±100 for the full control effect; nearly all actives have a fitted effect of over 55% in size
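Chicken DT40 Tdp1-/- cells complemented with human TDP1, 400 cells/well, exposed to compounds plus 20 nM camptothecin for at least 48 h at 37 C; viability read as ATP content by CellTiter-Glo luminescence.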
HT1080-NT tox = kills 2HG-producing HT-1080-NT fibrosarcoma cells | HT-1080-NT fibrosarcoma viability, CellTiter-Glo ATP luminescence, 48 h | Potency, µM (titrated, usually from 46.1 µM), for inactives: top-dose activity, negative = less viability, most hits filed as cytotoxic | 360,000 compounds, 1.6% hits | AID 686970;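 also: NT is the 2HG producing partner of a matched IDH1 knockdown line; 0% = DMSO-treated cells and -100% = media-only wells without cells; nearly all actives have a fitted effect of over 55% in size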
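Viability by CellTiter-Glo luminescence after 48 h compound exposure at 37C of HT-1080-NT cells (750/well, RPMI, 5% FBS). % activity scaled between DMSO wells and medium-only wells, then curve-fitted and categorized by curve class.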
TDP1 cell noCPT = qHTS for Inhibitors of human tyrosyl-DNA phosphodiesterase 1 (TDP1): qHTS in cells in absence of CPT. 420,000 compounds, 15% hits. DT40 Tdp1-/- hTDP1 cells, no CPT, ATP luminescence, 48 h. Potency, µM (series often up to 46.2 µM), for inactives: top-dose activity change, negative = growth inhibition, hits mostly inhibitors; also: % is scaled to controls: 0 for no effect and ±100 for the full control effect; nearly all actives have a fitted effect of over 55% in size
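No-CPT arm: Tdp1-/-;hTDP1 DT40 cells (400/well) plus compounds, incubated ≥48 hr at 37 °C. Readout CellTiter-Glo luminescence.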
HepG2 tox = HepG2 cytotoxicity, counter-screen for TGF-b inhibitors | 410,000 compounds, 0.76% hits | Potency, µM (titrated, usually from 46.1 µM), for inactives: at the highest dose activity change, negative = cytotoxicity, usual class: cytotoxic | HepG2 CAGA-GFP viability, ATP luminescence, 18 h
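HepG2 CAGA-GFP cells (1000/well, DMEM with 1% FBS) received compound, then TGF-beta at 500 pg/mL final, and were incubated 18 hours at 37 degrees C. Viability was read by CellTiter-Glo luminescence. Media-only wells were set as complete cell-killing and DMSO as no toxicity.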
TGFb inhibitor = blocks TGF-b signaling | HepG2 CAGA-GFP TGF-b/SMAD3 reporter, GFP fluorescence, 18 h; TGF-beta stimulated, 500 pg/mL final | Potency, µM (doses to about 46.1 µM), for the others: at the top dose activity, negative = inhibition, hits mostly inhibitors | 410,000 compounds, 1.2% hits; also: % is scaled to controls: 0 for no effect and ±100 for the full control effect; nearly all actives have a fitted effect of over 65% in size
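Per well, imaged GFP fluorescence of HEPG2 CAGA-GFP cells gives the signal; cells get compound, then TGF-beta (500 pg/mL final), 18 h at 37 degrees C; %Activity versus -TGF-beta and +DMSO controls.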
The depositor's hits bear a star; ? = inconclusive; nt = no result shown; [ ] = another dose, or the depositor's remark. Compounds with a hit are over-represented: about 17% of the library has one in this group of screens. Calls follow the shape of the dose curve; as a rule, active = well fitted curve in the direction sought with a large enough effect; inconclusive = small, poorly fitted or top-dose-only effect, or another doubt; inactive = no such curve, though single readings can be large; an effect the other way counts as inactive or inconclusive. Potency is read from the fitted curve at half-maximal effect.

SMILES | HT1080 IDH1KD tx | DT40 TDP1 CPT | HT1080-NT tox | TDP1 cell noCPT | HepG2 tox | TGFb inhibitor
Cc1cc(C(=O)CSc2nc(N)cc(N)n2)c(C)n1-c1cccc(F)c1 | -8% | ? | -6% | ? | -1% | -1%
CCC1(CC)NC(=O)N(CC(=O)OC(C)C(=O)Nc2ccc(Cl)cn2)C1=O (stereo not drawn) | 8% | -17% | 4% | 6% | -21% | -3%
COc1ccc(-c2nc(C(=O)NCCCN3CCOCC3)cc3c2[nH]c2ccccc23)cc1OC | -8% | 13µM* | -4% | 3.7µM* | -20% | 36%
CSc1ccccc1OCc1cc(C(=O)N(C)CCn2nc(C)cc2C)no1 | -7% | 15µM* | 14% | 21µM* | -19% | -7%
COc1ccc(CCNC(=O)C(=O)NCC2OCCN2S(=O)(=O)c2ccccc2)cc1OC (stereo not drawn) | -2% | ? | -8% | -19% | -51% | -10%
O=c1c(-c2cc(F)cc(F)c2)nc2cnc(N3CCOCC3)nc2n1C1CC1 | nt | -5% | nt | -1% | nt | nt
CCN(c1ccccc1)S(=O)(=O)c1ccc(Cl)c(C(=O)NCC2CCCO2)c1 (stereo not drawn) | 16% | -24% | 16% | ? | -2% | 0%
N/C(=N\N=C\c1ccc(Cl)cc1)N/N=C/c1ccc(Cl)cc1 | nt | ? | nt | -21% | nt | nt
Nc1ccc(S(=O)(=O)c2ccc(NC(=O)c3cccnc3)cc2)cc1 | -4% | -28% | -6% | 2% | -12% | -4%
CC(=O)Nc1cccc(-c2csc(Nc3ccc(Cl)cn3)n2)c1 | 0% | 23µM* | -12% | ? | -36% | ?
O=C1C=C(Nc2cccnc2)c2ccccc2C1=O | 23µM* | 7.3µM* | 23µM* | 7.3µM* | 4.5µM* | 3.5µM*
Cc1ccc(C)c(NC(=O)CSc2nnc(CCCCCNC(=O)OC(C)(C)C)o2)c1 | -9% | ? | 0% | ? | -20% | -26%
CCn1cc(C(=O)N2CCN(c3cccc(C(F)(F)F)c3)CC2)c2cc(OC)c(OC)cc2c1=O | nt | 18µM* | nt | 23µM* | -27% | ?
CN(C)c1ccc(-c2nc3ccccc3n2C)cc1 | 11µM* | 13µM* | ? | 13µM* | 8.9µM* | ?
COc1ccc(-c2cnc3c(NC(C)=O)cc(-c4ccccc4CN(C)C)cn23)cc1OC | ? | ? | ? | ? | -31% | 29%
CN(C)c1nc(=NCc2ccco2)ss1 | -6% | 0.15µM* | -3% | 0.037µM* | -74% | 0.32µM*
CC(C)(C)OC(=O)NCc1ccc(NC(=O)c2nc[nH]c2C(=O)NCCN(CCNC(=O)c2[nH]cnc2C(=O)Nc2ccc(CNC(=O)OC(C)(C)C)cc2)CCNC(=O)c2[nH]cnc2C(=O)Nc2ccc(CNC(=O)OC(C)(C)C)cc2)cc1 | 3% | ? | 11% | -19% | -13% | 1%
CN[C@@H]1[C@@H](O)[C@@H](O[C@@H]2[C@@H](O)[C@H](O[C@H]3O[C@H](CN)[C@@H](O)[C@H](O)[C@H]3O)[C@@H](N)C[C@H]2NC(=O)C(O)CN)OC[C@]1(C)O (stereo partly drawn) | nt | -25% | nt | -19% | nt | nt
COc1ccccc1CCc1nc2ccccc2n1C1CCN(C(=O)c2cn3ccsc3n2)CC1 | nt | 9%[9.04 µM] | nt | -8% | nt | nt
CCOC(=O)c1ccccc1NC(=O)Cn1cnc2c(cnn2C(C)(C)C)c1=O | 6% | ? | 11% | 26µM* | -29% | 4%
CCC(=O)NC(=S)Nc1ccc(NC(=S)NC(=O)c2ccccc2)cc1 | -2% | ? | -7% | 18µM* | -19% | -37%
Oc1c(N=NC(=S)Nc2ccccc2F)c2ccccc2n1Cc1cccc(Cl)c1 | -23% | 6.5µM* | ? | 6.5µM* | -8% | -9%
C=CC[C@H](CC(=O)OC(C)(C)C)C(=O)OC[C@@H]1CCCN1C(=O)[C@@H](CC=C)CC(=O)NCCO | 15% | ? | 12% | -16% | 2% | -4%
NC(=O)c1nc(Nc2ccccc2)sc1NC(=O)c1ccccc1Br | nt | ? | nt | 21µM* | -63% | 8%
O=C(NCCC1=CCCCC1)c1ccc(-n2cncn2)c([N+](=O)[O-])c1 | -9% | ? | 0% | -14% | -3% | -2%
SMILES | HT1080 IDH1KD tx | DT40 TDP1 CPT | HT1080-NT tox | TDP1 cell noCPT | HepG2 tox | TGFb inhibitor
CC(=O)Nc1ccc(Nc2nc(C)c([N+](=O)[O-])c(Nc3ccc(NC(C)=O)cc3)n2)cc1 | 0% | ? | 2% | 6.5µM* | -1% | -10%
O=C(OCc1cn([C@H]2C[C@H](c3ccccc3)N(CC3CCCCC3)C[C@@H]2O)nn1)c1ccccc1 | -7% | ? | -6% | ? | -4% | 4%
COc1ccccc1Nc1c2c(nc3ccc(NC(=O)c4cccc(F)c4)cc13)CCCC2 | nt | 5.8µM* | nt | 2.6µM* | -107% | ?
COc1ccc(-n2c(SCc3ccccc3)nc3c([nH]c4ccccc43)c2=O)cc1 | nt | ? | nt | 23µM* | -22% | -5%
CCN(Cc1ccccc1)C(=O)c1cc(-c2ccc(OC)c(OC)c2)nc2ccccc12 | -10% | ? | -11% | ? | -34% | ?
Cc1[nH]n(-c2ccccc2)c(=O)c1/C=N/NC(=O)c1ccc(O)cc1O | 23µM* | ? | ? | 21µM* | -19% | -3%
CCOC(=O)c1c(C)c(C(=O)OCC)n(C)c1C | 8% | -5% | 16% | -12% | -9% | 7%
OCc1cnc(SCc2ccccc2)n1Cc1ccccc1 | 9% | ? | 4% | 16µM* | -8% | 2%
C[C@H](NC(=O)c1ncn(Cc2ccccc2)c1C(=O)N[C@@H](C)c1ccccc1)c1ccccc1 | -10% | ? | ? | ? | -17% | 0%
O=C(CC1(O)C(=O)Nc2ccccc21)c1ccccc1 (stereo not drawn) | 0% | ? | 12% | 2% | -21% | 7%
CC(=O)c1ccc(NC(=O)C2=CC(c3cccs3)=NS(=O)(=O)N2C)cc1 | -2% | ? | 0% | 16µM* | -7% | ?
CN1/C(=C\C(=O)C[n+]2ccc3ccccc3c2)C(C)(C)c2ccccc21 | ? | 0.65µM* | ? | 0.29µM* | -20% | -21%
COc1cccc(CN(C)C(=O)c2ccc(N3CCCC3)c([N+](=O)[O-])c2)c1 | -6% | 16µM* | 0% | 23µM* | -17% | -7%
